± gives the standard deviation of the averaged measurements. In all, about 25,000 sequences were measured (“ln(normalized median fluorescence intensity)”: median about 7.9, highest 2% from about 11 on). For the sample, the highest values were picked, then their nearest neighbours and some sequences at random.

The experiment deals with PfAP2-I AP2 domain 3 (GST-tagged). The experiment is described as follows: gcPBM binding intensity (ln(normalized median fluorescence intensity)); higher = stronger DNA binding. The essentials:
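Binding intensity is the highest Masliner-normalised natural-log median intensity over replicate spots in either probe orientation. To obtain it, GST-tagged P. falciparum DNA-binding domains made in E. coli were incubated for 1 h on an Agilent 4 × 180k array of primer-extended double-stranded 36-bp intergenic genomic probes plus negative controls. Detection used Alexa488 anti-GST antibody with scanning at 488 nm.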
“AAAAAAAAAAAAAAAAGTACATGAAAAAAAGAAGAA [XGTACX_site8384]”: the “gcPBM binding intensity (ln)” value was 8.7 ± 0.27.

With “TGTGCATAAATTTATGCACACATAAAAAAAAAAAAA [CACACA_site8954]”, the “gcPBM binding intensity (ln)” value is 11.5 ± 0.93.

For the sequence “TCGTAAACTTTATGCACACACATATACATATTTCAT [CACACA_site739]”, the “gcPBM binding intensity (ln)” value was found to be 10.2 ± 0.53.

In the case of “GGAAATAATATTATTACACACCAAAATGTATAAAAA [CACACA_site4036]”, the “gcPBM binding intensity (ln)” value was determined as 8.36 ± 0.85.

On to “TTTTTTATTGTGATACGTATATTATTTTATGATAAA [CACACA_negctrl_site1591]”, for which the “gcPBM binding intensity (ln)” value is 8.04 ± 0.6.

With TAAATTAATAAACAAGTGCATATATATATATATATA, the “gcPBM binding intensity (ln)” value came to 10 ± 0.49.

Turning to “AGAAACCTTGTTAGTTAGCATATATATATATATATA [CACACA_negctrl_site372]”, the “gcPBM binding intensity (ln)” value amounted to 9.46 ± 0.46.

In the case of TATTAATATATAGTAGTGCAATAAAGATATACTGAA, the “gcPBM binding intensity (ln)” value came to 10.9 ± 0.58.

In the case of “AATATTTATATTTACACACACATAATACCTATATGT [CACACA_site6167]”, the “gcPBM binding intensity (ln)” value stood at 7.83 ± 0.42.

As for ATAAATAAAACAACAGTGCAATAAAATTAGTTGAGG, the “gcPBM binding intensity (ln)” value came out at 10.9 ± 0.25.

Take “TTTATATATTTTGTCGTGCACATTTGGAAAATTACA [GTGCAC_site9776]”: the “gcPBM binding intensity (ln)” value turned out to be 10.8 ± 0.16.

“AATATAATATAATGCACACATAAAACAAAAAAAAAA [CACACA_site3012]”: the “gcPBM binding intensity (ln)” value worked out at 11 ± 0.86.

For ATAATGAACAAAGTAGTGCACTTTCCTTATCTTTTC, the “gcPBM binding intensity (ln)” value is 11.4 ± 0.26.

For AATAAATAGAAAGAGGTGCTACATTATATTATTTAT, the “gcPBM binding intensity (ln)” value was 8.73 ± 0.3.

With “CACAAAAATAAACACACACACATATATATATATATA [CACACA_site4704]”, the “gcPBM binding intensity (ln)” value was 9.39 ± 0.42.

TAATGCAACATTTATGTGCACATAAATATTTTTTAA: the “gcPBM binding intensity (ln)” value stood at 9.815 ± 0.064.

With “AAATATTTATAAATTGCACACAAATAATAACATTAT [CACACA_site8737]”, the “gcPBM binding intensity (ln)” value was determined as 8.47 ± 0.099.

As to “TTTGAAATATTAAATGCATGTTAAAACATAAAAATG [TGCATGCA_site680]”, the “gcPBM binding intensity (ln)” value worked out at 7.91 ± 0.73.

Take “AAAAAAAAAAAAAGTGCACACTTTTAATATAAATAT [CACACA_site3314]”: the “gcPBM binding intensity (ln)” value worked out at 10 ± 0.35.

As for “TATATATTATATATATGTACATATTGTTGTGTATAT [XGTACX_site767]”, the “gcPBM binding intensity (ln)” value worked out at 7.92 ± 0.43.

Consider “ACATATTTTTAATACACACTCAAAAAAGTACTTAAC [CACACA_site3014]”, for which the “gcPBM binding intensity (ln)” value was 8.2 ± 0.28.

For the sequence “ATTTACCCTTGCCATGCACACTTTTTTATAGAAAAT [CACACA_site5857]”, the “gcPBM binding intensity (ln)” value was 8.95 ± 0.44.

“TTTCATATTTTGTCCTGTTTTTTTTTTTTTTTTCTT [CACACA_negctrl_site993]”: the “gcPBM binding intensity (ln)” value came to 7.53 ± 0.59.

As for “TATGTATATATTTGTGCACACCAAAGTTTGATTTTA [CACACA_site1861]”, the “gcPBM binding intensity (ln)” value came out at 10.71 ± 0.014.

Take “TTTTTTTTTTTTTGTACATGCAAATATTATGAACAC [TGCATGCA_site571]”: the “gcPBM binding intensity (ln)” value was determined as 8.28 ± 0.53.

For the sequence TTTTCTTTTTTTTTTGTGCACATAATATATAATTAT, the “gcPBM binding intensity (ln)” value was 10.8 ± 0.14.

Take CTCATTTTGTTAATGGTGCAAAAAAAAAAAAAAAAA: the “gcPBM binding intensity (ln)” value is 11.1 ± 0.73.

Consider “CACTAAAAGAAACACACACACACACCCATATATATA [CACACA_site4151]”, for which the “gcPBM binding intensity (ln)” value was 8.44 ± 0.75.

In the case of ATATATATATATATTGTGCACAAAAAAAAATAAGCA, the “gcPBM binding intensity (ln)” value was 11.2 ± 0.15.

On to “AGGATATGCAGACACACACACATATAGATTTATATA [CACACA_site7100]”, for which the “gcPBM binding intensity (ln)” value stood at 7.74 ± 0.55.

“TTGTATACATAAAATGGTACAGAATATATAATTCTA [XGTACX_site7236]”: the “gcPBM binding intensity (ln)” value came to 7.45 ± 0.61.

Take GGTATTTATGGACGCGTGCACACACATATGAACAAA: the “gcPBM binding intensity (ln)” value was 9.9 ± 0.14.

(Values after the supplement of paper PMC11417369.)
